Test results as given in PubChem BioAssay (NCI).
About 83,000 compounds went through this panel and 20% of them were active in at least one assay; those are over-represented in the sample as a whole.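 Growth was measured after 48 h exposure to one concentration of compound in 96-well plates. Values under 10 count as active.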 Values without a mark were called inactive. Activity calls are given as the source filed them.

Legend:
Experiment in all cases: NCI-60 one-dose screen, 48 h (100 = growth as untreated, 0 = no growth, -100 = all killed)
Settings in all cases: 10 µM unless noted
[1] = test system: T-47D breast
[2] = test system: BT-549 breast
[3] = test system: MDA-MB-435 melanoma
[4] = test system: SW-620 colon
[5] = test system: MCF7 breast
[6] = test system: HCT-116 colon
[7] = test system: HCC-2998 colon
[8] = test system: KM12 colon

SMILES | growth [1] | growth [2] | growth [3] | growth [4] | growth [5] | growth [6] | growth [7] | growth [8]
CCN(CC)c1ccc(\C=N/N=C(N)/C(N)=N\N=C/c2ccc(N(CC)CC)cc2)cc1 | 104% | 104% | 101% | 104% | 106% | 105% | 114% | 106%
CCCCNC(=O)Oc1ccc(/C(=C(/C)Cc2ccc(OC)cc2)c2ccc(OCCN(CC)CC)cc2)cc1 | 42.1% | 87.1% | 66.8% | 93.3% | 28.5% | 42.7% | 85.6% | 85.1%
c1csc(-c2ccc(CNc3c4ccccc4nc4ccccc34)cc2)c1 | 71.9% | 33.7% | -83.4% (active) | -72.2% (active) | -63% (active) | -82.6% (active) | -87.2% (active) | 26.3%
COc1ccc(C/C(C)=C(/c2ccc(OCCN(C)C)cc2)c2ccc(OC(=O)NCc3ccccc3)cc2)cc1 | 51.7% | 82.5% | 74.4% | 61.5% | 21.2% | 52.1% | 66.6% | 72.6%
Cc1nc2sc(C(=O)Nc3cccc4ccccc34)c(N)c2cc1C(O)c1ccccc1 (stereo not drawn) | 45.4% | 40.2% | 0.328% (active) | 20.2% | 12.4% | 8.89% (active) | 5.55% (active) | 7.64% (active)
C=C1C(=O)O[C@H]2[C@H]1CC/C(Cn1cc(-c3ccccc3)nn1)=C\CC[C@@]1(C)O[C@@H]21 | -38% (active) | -61.1% (active) | -21.5% (active) | -79.1% (active) | -60.1% (active) | -67.1% (active) | 5.21% (active) | 56%
COc1ccc(/C=C(\C#N)n2nnc3cc(Cl)ccc32)cc1 | 17.2% | -1.84% (active) | -61.6% (active) | 8.09% (active) | 1.74% (active) | -9.51% (active) | -30.2% (active) | 5.89% (active)
CCCCCCCCCc1ccc(OCCOCCOCCOCCOCCOCCOCCOCCOCCO)cc1 | 116% | -9.07% (active) | 7.48% (active) | 19.1% | 10.9% | 11% | 23.3% | 13.3%
C=C(CBr)[C@@H]1CC[C@]2(C(=O)O)CC[C@]3(C)[C@H](CC[C@@H]4[C@@]5(C)CCC(=O)C(C)(C)[C@@H]5CC[C@]43C)[C@@H]12 | 67.9% | 84% | 95.6% | 85.5% | 78.2% | 72.6% | 95.7% | 68.6%
CCOC(=O)C/C(=N\Nc1cc(=O)[nH]c2ccc(Br)cc12)C(=O)OCC | 105% | 96.6% | 101% | 90.4% | 91.9% | 99.7% | 96.9% | 96%
NC(=O)c1ccc(-c2c3ccccc3cc3c2ccc2ccccc23)cc1 | 60.4% | 29.1% | 0.545% (active) | 17.1% | 17.7% | 33.4% | 60% | 3.27% (active)
Fc1cc2c(cc1Cl)N(c1ncnc3ccc(-c4ccc5n[nH]nc5c4)cc13)CC2 | 65.5% | 88.2% | 92.4% | 96.9% | 80.3% | 96.7% | 92.1% | 97.7%
NC(=O)c1cc(I)ccc1NC(=O)/C=C/c1ccccc1 | 122% | 61.5% | -30.5% (active) | 9.63% (active) | 2.18% (active) | 8.52% (active) | -62.3% (active) | 8.98% (active)
COc1ccc(OC)c(/C=N/Nc2ncnc3c2c(C)nn3C)c1 | 84.6% | 101% | 105% | 107% | 85.2% | 109% | 102% | 103%
CCN(C)S(=O)(=O)Nc1cccc(Nc2ncnc3cc(NC(=O)CCl)ccc23)c1Cl | 16% | -4.04% (active) | -5.32% (active) | -53.5% (active) | -5.68% (active) | 0.862% (active) | 39.1% | 1.71% (active)
CCOC(=O)C1=C(c2ccccc2)N=C2SC=C(c3ccc(Cl)cc3)N2C1c1ccc(Br)cc1 (stereo not drawn) | 52.2% | 84.3% | 94.3% | 78.9% | 75.2% | 64.9% | 90.5% | 78.1%

SMILES | growth [1] | growth [2] | growth [3] | growth [4] | growth [5] | growth [6] | growth [7] | growth [8]
Nc1ncnc2c1C(c1ccccc1)c1ccc3ccccc3c1O2 (stereo not drawn) | 55.7% | 73.3% | 79.3% | 94.9% | 67.4% | 85.3% | 102% | 88.3%
Cc1ccc(C(=O)c2ccc(CC(=O)N/N=C/c3ccccc3O)n2C)cc1 | 75.6% | 85.1% | 83.2% | 89.6% | 81.5% | 92.1% | 92.1% | 80.4%
S=c1sc2c(Cl)nc(-c3cccnc3)nc2n1-c1ccccc1 | -14.5% (active) | 27.9% | 41.2% | 0.199% (active) | 3.63% (active) | 1.57% (active) | 39.6% | 46.3%
O=C(/C=C/c1cccc(Cl)c1)c1ccc(Nc2nc(Nc3ccc(F)cc3)nc(Nc3ccc(Cl)cc3)n2)cc1 | 113% | 172% | 117% | 104% | 230% | 82.3% | 98.2% | 112%
Cc1ccc2c(Cn3cc(CSc4nc5ccccc5o4)nn3)cc(=O)oc2c1 | 100% | 104% | 102% | 106% | 100% | 104% | 115% | 113%
COc1ccc(C2CC(c3ccc(Nc4nc(Nc5ccccc5)nc(Nc5ccccc5)n4)cc3)=NN2C(C)=O)cc1 (stereo not drawn) | 73.4% | 166% | 93.7% | 104% | 129% | 96.5% | 110% | 112%
COc1cccc(CNc2ccc3ncnc(Nc4ccc(F)c(Cl)c4)c3c2)c1 | 51.3% | 86.8% | 78.3% | 76.6% | 65.2% | 64.9% | 86.4% | 76.6%
Cc1c[n+](Cc2ccc3ccccc3c2)cn1Cc1ccc2ccccc2c1 | -8.03% (active) | -2.98% (active) | -20.9% (active) | 36.8% | 18.5% | 23.2% | 14.8% | -44.7% (active)
Cc1c(O)cc(-c2cnc(Nc3ccccc3)s2)c(O)c1C | 68.6% | 91.8% | 101% | 104% | 82.2% | 97.8% | 118% | 95.9%
CC/C=C\C[C@H](O)C/C=C1/C(=O)C=C[C@@H]1C/C=C\CCCC(=O)N(C)C | 10.7% | -34.8% (active) | -18.1% (active) | -42.4% (active) | 7.79% (active) | -63.4% (active) | -90.7% (active) | -51.3% (active)
Cc1ccccc1/C=C/C(=O)c1cccc(OCCCCOc2cccc(C(=O)/C=C/c3ccccc3C)c2)c1 | 91.4% | 111% | 95% | 94.6% | 41.5% | 41.6% | 93.4% | 96.7%
CCCCCCCCCCC(CN(CC)CC)C(O)c1ccccc1 (stereo not drawn) | 3.27% (active) | 61.7% | -25.1% (active) | 32.1% | 1.87% (active) | 20.7% | -19.4% (active) | 8.29% (active)
O=C(/C=C/c1ccccc1)Nc1ncc(Cc2ccccc2Cl)s1 | 21.1% | 55.2% | -44.4% (active) | 31.4% | 18.9% | 16% | 35.4% | 14%
CCCCNC(=O)Oc1ccc(/C(=C(/C)Cc2ccc(OC)cc2)c2ccc(OCCN3CCCC3)cc2)cc1 | 32.4% | 73.8% | 55.8% | 72.7% | 17.7% | 39.3% | 64.7% | 55.3%
CS(=O)(=O)Nc1cc(-c2ccc3ncnc(Nc4ccc5c(cnn5Cc5cccc(F)c5)c4)c3c2)cnc1Cl | -24.6% (active) | -13.5% (active) | 8.98% (active) | 18.4% | 0.881% (active) | 4.08% (active) | 2.5% (active) | 13.9%
